# Experimental data taken from PubChem BioAssay AID1259312 (Keith Lab, Institute of Cancer Science, University of …, 2017).
# Hit rate of the full screen: of about 4,500 compounds, about 200 (4.4%) were called active. The entries come from a sample that favours actives as a whole. Values without a mark were called inactive.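 Rule for the calls: active = cell survival measured by absorbance rises more than 2.5-fold over infected cells without compound; inactive = the rest.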
# Assay: survival after telomere uncapping, modulators, primary screen, cell-based (AID 1259312);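 note: virus expresses mutant telomerase RNA that uncaps telomeres and kills cells; compound added 2 days after infection so exposure lasts 3 days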
# Settings: HCT116 + Ad-hTR-mut, MTT, 5 d; at 10 µM, stronger effect = higher value
row,Compound,fold change
1,O=[N+]([O-])c1ccc(N2CCNCC2)c2cccnc12,-1.29
2,COC(=O)Nc1nc2ccccc2[nH]1,-8.68
3,O=[N+]([O-])c1ccc(N2CCOCC2)cc1Cl,4.62 (active)
4,CC1(C)C(C(=O)Nc2cc(Br)c(Br)c(Br)c2)C1(C)C,-1.03
5,Cc1cc(C)[n+]2cc(Br)ccc2n1,1.21
6,O=C(CCl)Nc1ccccn1,-1.43
7,O=C1C[C@@H]2OCC=C3CN4CC[C@]56c7ccccc7N1[C@H]5[C@H]2[C@H]3C[C@H]46,-1.27
8,Nc1nonc1[N+](=O)[O-],1.03
9,CCc1nnc(NC(=O)CCl)s1,1.66
10,CN1CCN(c2ccc([N+](=O)[O-])cc2Cl)CC1,-1.02
11,O=c1[nH]c(=O)n(Cc2ccco2)c(O)c1C=NCc1cccs1,inactive
12,C[C@]12CC[C@H]3[C@@H](CC[C@]4(O)C[C@@H](O)CC[C@]34C=O)[C@@]1(O)CC[C@@H]2C1=CC(=O)OC1,-23.3
13,COc1ccc(CC2NCCc3cc(OC)c(OC)cc32)cc1OC (stereo not given),-2.4
14,O=[N+]([O-])c1ccc(NCCO)c2ncccc12,2.89 (active)
15,CCC1CN2CCC1CC2C(O)c1ccnc2ccc(OC)cc12 (stereo not given),1.15
16,O=[N+]([O-])c1ccc(Cl)c2nonc12,-8.7
17,CCCCc1ccc(C=C(C#N)C#N)s1,-1.17
18,CC1CN(c2ccccc2[N+](=O)[O-])CCN1 (stereo not given),1.8
19,O=[N+]([O-])c1ccc(NCCO)c2cccnc12,-1.59
20,CCc1cc(CC)c(C=C(C#N)C#N)c(CC)c1,1.07
21,CCNCCNc1ccc([N+](=O)[O-])c2cccnc12,-2.62
22,CN1CCN(c2ccc([N+](=O)[O-])c3cccnc23)CC1,-1.27
23,COc1cc2c(cc1O)CCNC2C (stereo not given),4.6 (active)

row,Compound,fold change
1,CCNc1nc(Cl)nc(NCC)n1,2.5 (active)
2,COCc1c(C)cc(C)c(C=C(C#N)C#N)c1C,-1.04
3,Nc1nonc1-c1nn[nH]n1,-1.38
4,NC1(Cc2ccc(Cl)cc2)CC1,-2.29
5,N#CC(C#N)=Cc1c2ccccc2cc2ccccc12,3.81 (active)
6,Cc1cc(C)c(C)c(C=C(C#N)C#N)c1C,1.51
7,N/N=C(\N)c1nonc1N,3.99 (active)
8,CC1CN(c2ccc([N+](=O)[O-])c(N3CCOCC3)c2)CCN1 (stereo not given),-1.03
9,N#Cc1c(/N=C/c2c(O)n(Cc3ccco3)c(=O)[nH]c2=O)sc2c1CCCC2,inactive
10,CC1CN(c2ccc([N+](=O)[O-])c3cccnc23)CC(C)N1 (stereo not given),3.89 (active)
11,Clc1ccc2c(N3CCNCC3)ccnc2c1,-2.13
12,COc1cc2c(cc1OC)C(C)NCC2 (stereo not given),1.05
13,CN1CCN(c2ccc([N+](=O)[O-])c(N3CCN(C)CC3)c2)CC1,-1.49
14,N#CC1=C(N)Oc2c(c(=O)oc3ccccc23)C1c1cccc2ccccc12 (stereo not given),-1.29
15,COC(=O)C(N)CCCN=C(N)N[N+](=O)[O-] (stereo not given),-1.4
16,CCOC(=O)c1c(NC(=O)C2C(C)(C)C2(C)C)sc2c1CCC2,-1.33
17,C[C@]12CC[C@H](O)C[C@@H]1CC[C@@H]1[C@@H]2CC[C@]2(C)C(=O)CC[C@@H]12,1.18
18,COc1cc2c(cc1OC)C13CCN4CC5=CCOC6CC(=O)N2C1C6C5CC43 (stereo not given),3.18 (active)
19,CC(=O)OC1CCC2(C)C3CCC4(C)C(CC[C@]4(OC(C)=O)C(C)OC(C)=O)C3CC[C@H]2C1 (stereo not given in full),3.25 (active)
20,O=C(CCl)NCc1ccco1,1.2
21,C#CCSc1nc2ccccc2c(=O)n1-c1ccccc1,-2.72
22,CC1CN(c2ccc([N+](=O)[O-])cc2[N+](=O)[O-])CCN1 (stereo not given),2.15
